Measured values published in PubChem BioAssay (NCI).
“And” between values parts separate entries of the source, which are not always exact repeats. Identical values can stand only once. About 83,000 compounds went through this panel and 20% of them were active in at least one assay; those are over-represented in the sample as a whole.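 Single-dose data. Exposure time 48 hours. Values below 10 considered active.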 Unmarked numbers belong to inactive results. The source made the active and inactive calls.

System: HL-60(TB) leukemia
Experiment: NCI-60 one-dose screen, 48 h (100 = growth as untreated, 0 = no growth, -100 = all killed)
Settings: 10 µM unless noted

| SMILES | growth |
| --- | --- |
| CC(=O)Nc1ccc(CC[C@H]2CCC/C=C/[C@@H]3C[C@H](O)C[C@H]3[C@H](O)/C=C/C(=O)O2)cc1 | -9.6% (active) |
| COc1ccc(/C=c2\sc3n(c2=O)C2C(NN=3)N(C)C(=O)N2C)cc1 (stereo not given) | -47.5% (active) |
| C=C1C(=O)O[C@H]2[C@H]1CC/C(COC(=O)CCC(=O)OC/C1=C/CC[C@@]3(C)O[C@H]3[C@H]3OC(=O)C(=C)[C@@H]3CC1)=C\CC[C@@]1(C)O[C@@H]21 | -41.9% (active) |
| COC(=O)[C@]12CC[C@@H](C)[C@H](C)[C@@H]1C1=CC[C@@H]3[C@@]4(C)CC(=O)[C@H](O)[C@@](C)(CO)[C@@H]4C(=O)C[C@@]3(C)[C@]1(C)CC2 | -33.3% (active) |
| O=C(CCc1nnc2sc(-c3ccc(Cl)cc3Cl)nn12)c1nc2ccccc2[nH]1 | 3.48% (active) |
| CCN(CC)CCSc1nc(-c2ccccc2)c(C#N)c(=O)[nH]1 | 114% |
| Cc1cc(N=Nc2ccc(-c3ccc(N=Nc4ccc(O)c(C(=O)O)c4)cc3)cc2)c(N)c(N=Nc2ccc(C(=O)O)cc2)c1N | 81% |
| O=C(N/N=C/c1ccccc1)N/N=C/c1ccccc1 | 95.3% and 98.4% |
| O=C(CCN1CCCC1)Nc1ccc2c(Nc3ccccc3)c3ccccc3nc2c1 | -46% (active) |
| COc1ccc(Nc2nnc(-c3ccc(OC)c(OC)c3)o2)cc1 | 84.2% |
| COc1cccc(-c2nc3sccn3c2-c2ccnc(NCCCNS(=O)(=O)c3ccccc3)n2)c1 | 39.9% |
| O=C(Cn1ccc(=O)[nH]c1=O)c1ccc([N+](=O)[O-])o1 | 87.1% |
| O[C@H]1CO[C@H]2[C@@H]1OC[C@@H]2Oc1ccc(Nc2nc(Nc3ccc(F)c(Cl)c3)ncc2F)cc1Cl | 104% |
| COc1cc2oc(-c3cccc(NC(=O)c4cccc(Br)c4)c3)cc(=O)c2c(OC)c1OC | 65.5% |
| COc1ccc2c(c1)C(=O)c1c-2c(OCCN2CCCCC2)nc2ccc(OC)cc12 | 17.1% |
| Nc1ncnc2c1c(-c1ccc(Oc3ccccc3)cc1)nn2C[C@H]1SSC[C@@H]1O | -22.5% (active) |
| O=C1CSC(c2ccccc2Cl)N1c1nnc(Cn2nnc3ccccc32)o1 (stereo not given) | 84.4% |
| COc1ccc(/C=C2/SC(=S)NC2=O)c(OC)c1OC | 83.8% |
| COc1cc(/C=C2/Oc3cc4occc4c(OC)c3C2=O)ccc1OCC(=O)Nc1ccncc1 | 106% |
| CCCCCCCCCCCCCCCCCCOc1ccccc1CC(=O)NCC[N+]1(C)CCCC1 | 39.7% |
| O=S(=O)(NC1c2ccccc2Oc2ccccc21)c1ccccc1 | 86.5% |
| CN1CCN(Cn2nc(-c3cc(Cl)cc(Cl)c3Cl)n(/N=C/c3ccc(Cl)cc3)c2=S)CC1 | -38.6% (active) |
| C1CCC([PH+](C2CCCCC2)C2CCCCC2[PH+](C2CCCCC2)C2CCCCC2)CC1.[Au].[CH-]1CCCCC1C1CCCC[N-]1 (stereo not given) | -29.9% (active) |
| O=C(CNS(=O)(=O)Cc1ccccc1)NNc1ccccc1 | 18% |
| O=C(CN1CCOCC1)Nc1nc(-c2cc3ccccc3oc2=O)cs1 | 102% |
